# About 13,000 (27%) of roughly 48,000 compounds showed an effect of 50% or more. Some of the results follow.
# System: Wolbachia pipientis
# Test: Anti-Wolbachia Cell-Based Screen
# Format: functional
# Design: scale not given: in the data most compounds retested in dose-response had high values
# Details: 5 µM
row,SMILES,Percent Effect
1,CC(C)CN1C(=O)CO[C@@H]2CN(C(=O)N(C)C)C[C@H]21,9.504%
2,CC(C)C1CN(S(=O)(=O)Cc2cccc(C#N)c2)CCS1 (stereo unspecified),-6.809%
3,CC(C)CN1CCNC(=O)C12CCN(S(=O)(=O)c1ccc(F)cc1)CC2,-14.33%
4,CSCCc1ccc(NC(=O)NC(C)Cn2cncn2)cc1 (stereo unspecified),-13.08%
5,Cc1ocnc1C(=O)N(C)[C@@H]1CC[C@@H](Oc2ccccc2)[C@@H]1O,100.2%
6,N#CCCNC(=O)CSc1cc(F)ccc1F,8.044%
7,Cc1nn(C)c(C)c1CCC(=O)N1CCN(CCn2cncn2)CC1,2.467%
8,NC(=O)C1CCCN(C(=O)c2ccc(-n3ccnc3)cc2)C1 (stereo unspecified),0.2074%
9,COc1ccc(CN2Cc3cn(C)nc3C(COCC3CC3)C2)cc1 (stereo unspecified),10.23%
10,CS(=O)(=O)NCCNc1ncnc2cccc(F)c12,8.452%
11,CCOC[C@@H]1CC[C@H]2[C@H](CCN2S(=O)(=O)Cc2ccccc2)O1,-7.135%
12,Cc1nc(C)c(CC(=O)N2CCC(c3ccn4nccc4n3)CC2)s1,148.4%
13,CC(C)CN1CC[C@@H]2[C@@H]1CCN2S(=O)(=O)c1cccs1.O=C(O)C(F)(F)F,-11.08%
14,Cc1ncnc(N2CCN(C(=O)C3CC4(CCNCC4)CN3)CC2)c1C (stereo unspecified),-0.6445%
15,Cc1csc(CNC(=O)Nc2ccc3c(c2)OCO3)n1,95.91%
16,COCc1nc(C(=O)N2CCCC2c2c(C)nn(C)c2C)cs1 (stereo unspecified),3.792%
17,O=C1NCCN1C1CCN(Cc2nc(-c3ccc(F)cc3)no2)CC1,108.3%
18,Cc1cnn(C2CCCN(C(=O)c3c(C)oc4nc[nH]c(=O)c34)C2)c1 (stereo unspecified),-0.5439%
19,CC(C)OC(C)c1nnc(SCC(=O)O)n1-c1ccc(F)cc1F (stereo unspecified),15.24%
20,O=C(CCNS(=O)(=O)c1ccc2c(c1)CCCC2)NCc1ccoc1,1.514%
21,Cc1csc(N2CCN(Cc3ccn(C)c(=O)c3)CC2)n1,7.447%
22,O=C(Cc1cccnc1)N1CCC2(CCN(CC3CCCCC3)C2)CC1.O=C(O)C(F)(F)F.O=C(O)C(F)(F)F,8.236%

row,SMILES,Percent Effect
1,Cc1ccccc1C1(CNC(=O)N2CCC(CC(N)=O)CC2)CC1,-8.106%
2,Cc1n[nH]c(C)c1CCc1ccc(S(C)(=O)=O)cc1,1.11%
3,CCCN1CCC(Cc2noc(-c3ncccc3C)n2)CC1,80.84%
4,CC(C)(C)OC(=O)NC(C)(C)c1noc(CN2CCCCC2)n1,1.243%
5,O=C(c1cncc(N2CCC3(CCCNC3)C2)n1)N1CCCC1 (stereo unspecified),43.3%
6,CN1CC[C@H](N(Cc2ccccc2)C2COC2)C[C@H](O)C1,101.7%
7,CN1CCc2[nH]cnc2C12CCN(C(=O)c1noc3c1CCCC3)CC2,33.96%
8,COc1ccccc1NC(=O)NCc1cn[nH]c1,15.69%
9,O=c1[nH]c(C2CCOC2)nc2cc(F)c(F)cc12 (stereo unspecified),-25.67%
10,O=C(N1CCOCC1)[C@@]12CCO[C@@H]1CCN(CC1CCCCC1)C2.O=C(O)C(F)(F)F,16.73%
11,Cc1cccc(C)c1Oc1ncccc1CNC(=O)C1(C)CCCNC1 (stereo unspecified),9.373%
12,CCn1cc(S(=O)(=O)NCC(c2ccccc2)N2CCOCC2)c(C)n1 (stereo unspecified),72.63%
13,CC(C)n1cc(CN2CCCN(C(=O)C3(C)CCOCC3)CC2)cn1,-0.3166%
14,CCc1nc(C)c(CN2CCCC(c3nn(C)c(=O)n3CC)C2)[nH]1 (stereo unspecified),1.561%
15,CC(NCC1CCN(CCO)CC1)c1ccc(C(F)(F)F)cc1 (stereo unspecified),4.315%
16,CS(=O)(=O)c1ccc(NC(=O)N2C[C@H](O)[C@@H](N3CCOCC3)C2)cc1,-0.5097%
17,COc1ccc(C2CCCN2C(=O)c2cc3c([nH]c2=O)CCC3)cc1 (stereo unspecified),-1.742%
18,Cc1cnn(C2CN(Cc3nc(-c4ccsc4)no3)C2)c1,107.2%
19,CCO[C@H]1CO[C@@]2(CCCN(C(=O)c3ccc(OC)c(F)c3)C2)C1,-0.1252%
20,CNC(=O)CSC(C)c1ccc(Br)cc1 (stereo unspecified),-4.092%
21,Cc1[nH]ccc1C(=O)N1C[C@H]2CC[C@@H]1CN(S(=O)(=O)N(C)C)C2,-3.55%
22,CC1CCN(C(=O)c2ccnc(-n3cncn3)c2)c2ccccc21 (stereo unspecified),8.063%

row,SMILES,Percent Effect
1,O=C(NCCn1nc(-n2cncn2)ccc1=O)c1ccccc1Br,41.16%
2,Cl.c1cnc2c(c1)cc([C@H]1CCCO1)n2CCN1CCCC1,88.22%
3,Cc1ccc(N2CC[C@H]3OCC[C@@]3(C(=O)N3CCCC3)C2)nn1,99.3%
4,CC(=O)N1CC[C@H]2CC(=O)N(C3CCCCC3)CC[C@H]2C1,-3.423%
5,O=C(Cn1nnc(-c2ccc(F)cc2)n1)N1CCOCC(O)C1 (stereo unspecified),-9.782%
6,Cc1ccc(-c2cccc(-c3ccn(CCN4CCCC4)n3)c2)nn1,-8.933%
7,CC[C@@H](c1ccccc1)n1c(CCN)n[nH]c1=O,91.36%
8,Cn1nnc2c1CCN(Cc1ccco1)C2COCc1ccccc1.O=C(O)C(F)(F)F (stereo unspecified),30.71%
9,Cc1cnc(N2CCC3(CC2)CC(N(C)Cc2ccncc2)C3)nc1.O=C(O)C(F)(F)F.O=C(O)C(F)(F)F,-8.3%
10,Cn1cc(CN2CCc3c(c(COCC#N)nn3C)C2)cn1,-10.53%
11,CCNC(=O)N1CC[C@H]2CC(=O)N(CC(N)=O)CC[C@H]2C1,1.469%
12,Cc1nc(CN2CCCC(CCc3c(F)cccc3F)C2)c[nH]1 (stereo unspecified),27.92%
13,Cn1cc(CN2CCC3(CC2)CN(C(=O)c2cnccn2)CCO3)cn1,101.7%
14,CC(C)N1C(=O)C[C@H]2[C@@H]1CCN2C(=O)c1ccco1,-5.125%
15,CCc1n[nH]c(C2CN(CCc3ccncc3)CCO2)n1 (stereo unspecified),1.737%
16,Cc1cc(NC(=O)C(C)Nc2ccn(Cc3ccccn3)n2)on1 (stereo unspecified),-74.41%
17,O=c1cc(-c2ccccc2)nc2n1CCCCC2,110.3%
18,COc1ccc(-n2ncc3c2NC(=O)CSC3C(C)C)cc1 (stereo unspecified),81.05%
19,CC(C)CN1CCc2[nH]cnc2C12CCN(C(=O)c1ccc[nH]1)CC2,3.052%
20,CSc1cc2c(cc1NC(=O)NCC(C)(C)C(N)=O)OCCO2,-12.99%
21,CNc1ccc(CC2CCCN(C(=O)c3cnco3)C2)nn1 (stereo unspecified),129.2%
22,O=C(C1CCCO1)N1CCC(n2cc(-c3ccsc3)nn2)CC1 (stereo unspecified),2.629%

row,SMILES,Percent Effect
1,CCc1nc(N)nc(N2CCCC3(CCOCC3)C2)c1C,10.4%
2,O=C(Cc1ccon1)NC1CCCN(c2ccccc2F)C1=O (stereo unspecified),99.65%
3,Cc1cnn(CC2CCCCN2C(=O)c2cccc(C(N)=O)c2)c1 (stereo unspecified),110.6%
4,O=C(c1nc(COc2ccc3c(c2)OCO3)no1)N1CCCC1,8.865%
5,Cc1noc(C)c1C(=O)N1CCSc2ccc(Cl)cc21,93.15%
6,CN1CCC(C(=O)N2CCCN(c3cccnn3)CC2)C1 (stereo unspecified),-4.749%
7,O=C(NCC1(CO)CC1)c1nnn(-c2ccc(F)cc2)c1C1CC1,-10.21%
8,CSCCCN1CCCC(Cn2ccnc2)C1 (stereo unspecified),13.29%
9,CCn1cnnc1CNC(=O)N1CCN(CC(C)C)CC1,151.2%
10,COCc1nc(CNc2cccc(-c3ncon3)c2)cs1,-4.875%
11,Cc1nc(CNC2CCc3nc(C(C)C)nn3C2)oc1C (stereo unspecified),22.08%
12,COc1cc(OC)cc(-c2noc(C(N)CCSC)n2)c1 (stereo unspecified),122.3%
13,CN1CCN(C2COC3(CCN(CC4CC4)CC3)C2)CC1.O=C(O)C(F)(F)F.O=C(O)C(F)(F)F.O=C(O)C(F)(F)F (stereo unspecified),-10.32%
14,CC(NC(=O)C1(NC(=O)c2ccc3[nH]ncc3c2)CCCC1)C1CC1 (stereo unspecified),-1.4%
15,O=C(NCC1CCOC1)c1cc(-c2cccc(Cl)c2)on1 (stereo unspecified),10.92%
16,CC(C1CCN(Cc2c(Cl)cncc2Cl)CC1)N1CCOCC1 (stereo unspecified),1.146%
17,Cc1ccc2c(c1)C(NCc1nccn1Cc1ccccc1)CCCO2 (stereo unspecified),-18.78%
18,CCC1=N[C@@]2(CC[C@@H]3CN(S(C)(=O)=O)C[C@@H]32)C(=O)N1CC(C)C,-16.48%
19,CCCNC(=O)CSCc1ccc(S(=O)(=O)N(C)C)o1,-0.4398%
20,O=C(Cc1ccccc1)N1CCC2(CC(=O)N(c3cccc(F)c3)C2)C1 (stereo unspecified),-7.146%

# — ChEMBL document CHEMBL3988442, “University of Dundee, Small-Polar-MMV Screening Library” (2021)
